This is an account of results in the supplement of paper PMC4709259.

Where a name gives a salt, the structure may show the parent alone. ± gives the standard deviation.

This assay relates to Jurkat. Description: cell count relative to DMSO control (fraction of control); higher = more cells (less growth inhibition). To be noted: 48 h.
In the case of `NC(=O)C(c1ccccc1)(c1ccccc1)[C@@H]1CCN(CCc2ccc3c(c2)CCO3)C1` [Darifenacin·HBr] (concentration: 25 µM), the cell count was 0.723 ± 0.087.

In turn, `COCCc1ccc(OCC(O)CNC(C)C)cc1` (stereo not given) [Metoprolol Tartrate] (concentration: 25 µM) came in with a cell count of 1.02 ± 0.11.

For the compound `C[C@H]1O[C@H](O[C@H]2[C@H](O)[C@@H](O)[C@@H](O[C@@H]([C@H](O)[C@@H](O)C=O)[C@H](O)CO)O[C@@H]2CO)[C@H](O)[C@@H](O)[C@@H]1N[C@H]1C=C(CO)[C@@H](O)[C@H](O)[C@H]1O` [Acarbose] (concentration: 25 µM), the cell count worked out at 0.877 ± 0.15.

In turn, `OC(c1cc(C(F)(F)F)nc2c(C(F)(F)F)cccc12)C1CCCCN1` (stereo not given) [Mefloquine·HCl] (concentration: 2.5 µM) returned a cell count of 0.813 ± 0.087.

`CC#C[C@]1(O)CC[C@H]2[C@@H]3CCC4=CC(=O)CCC4=C3[C@@H](c3ccc(N(C)C)cc3)C[C@@]21C` [Mifepristone] (concentration: 25 µM) showed a cell count of 0.424 ± 0.054.
